Screening results from PubChem BioAssay.
PG9 Ab binder – small molecules binding HIV-1 gp120 antibody PG9. TR-FRET gp120-PG9 antibody binding. AID 624416. inhibition, % at 6.7 µM. 0.43% of 360,000 active; in the data active means inhibition above about 8.5%
DNMT1 block – DNMT1 (human) enzyme inhibition; P26358; DNMT1 molecular beacon, Hinp1I cleavage, fluorescence; inhibition (reported as % activation of signal), % at 10 µM; 0.83% of 360,000 active; AID 588458; in the data active means inhibition above about 50%
MBD2 inh – MBD2-methylated oligo binding inhibition. TR-FRET, MBD2 binding to methylated oligonucleotide. inhibition, % at 4.4 µM. 0.31% of 370,000 active. AID 686964; in the data active means inhibition above about 13%
Target sequence (Q9UBB5 whole entry, looked up): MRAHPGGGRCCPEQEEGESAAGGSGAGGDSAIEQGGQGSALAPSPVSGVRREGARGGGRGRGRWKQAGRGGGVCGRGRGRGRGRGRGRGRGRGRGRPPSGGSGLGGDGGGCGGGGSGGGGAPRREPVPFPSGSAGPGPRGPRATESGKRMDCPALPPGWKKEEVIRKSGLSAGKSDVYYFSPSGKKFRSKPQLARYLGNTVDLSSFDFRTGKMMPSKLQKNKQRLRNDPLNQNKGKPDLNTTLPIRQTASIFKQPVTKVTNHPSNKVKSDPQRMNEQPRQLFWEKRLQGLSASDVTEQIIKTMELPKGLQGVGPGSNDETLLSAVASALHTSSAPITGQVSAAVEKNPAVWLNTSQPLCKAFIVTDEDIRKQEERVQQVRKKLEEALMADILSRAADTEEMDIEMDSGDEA
rCAG binder – molecules binding r(CAG) RNA repeats | r(CAG) RNA repeat, TO-PRO-1 dye displacement fluorescence | inhibition, % at 3 µM | 1.3% of 370,000 active;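 active means inhibition above the plate cutoff, the mean of all test compounds on that plate plus 3 SD, cut at about 35% in these data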;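 further: 0% = DMSO alone and 100% = 100 µM mitoxantrone as full dye displacement; higher means more dye released from RNA so lower well fluorescence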
LEDGF integ inh – blocks HIV-1 LEDGF/p75-dependent DNA integration. TR-FRET IN-LEDGF/p75 DNA integration, Eu/Cy5. inhibition, % at 3.7 µM. 0.64% of 370,000 active. AID 743269;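 active means inhibition above the screen-wide mean plus 3 SD, cut at about 13% in these data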;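 further: signal is the Cy5 over europium emission ratio at 671 and 618 nm; 0% = plate median of compound wells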
UHRF1 binding – UHRF1 methyl-DNA binding inhibition; UHRF1 binding to methylated oligo, TR-FRET; Q96T88; 0.75% of 370,000 active; inhibition, % at 4.4 µM; in the data active means inhibition above about 21%;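 further: UHRF1 SRA domain binding a hemimethylated CpG hairpin DNA probe; 0% = median of test compound wells and 100% = reference inhibitor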
IN multimer act – activates HIV-1 integrase multimerization in LEDGF counter-screen; shares compounds with LEDGF integ inh; TR-FRET HIV-1 integrase multimerization, biochemical; activation, % at 7.7 µM; 17% of 2,000 active; AID 1053131; in the data active means activation above about 8.9%
TRFRET interf – optically interferes with TR-FRET readout in LEDGF counter-screen | shares compounds with LEDGF integ inh | TR-FRET optical interference counterscreen, HIV-1 IN multimerization | inhibition, % at 7.7 µM | 2,000 tested, under 10 active | AID 1053135;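 active means inhibition above the mean over all tested compounds plus 3 SD, which no compound reached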;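 further: 0% = integrase with antibodies and DMSO and 100% = antibodies without integrase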
IN-LEDGF confirm – confirmation of HIV-1 LEDGF/p75-dependent integration inhibitors | 36% of 2,000 active | shares compounds with LEDGF integ inh | TR-FRET LEDGF/p75-dependent HIV-1 integration, biochemical | inhibition, % at 3.7 µM; in the data active means inhibition above about 14%
An asterisk follows results filed as active; / = no result shown. Only some compounds are listed: those with a hit (about 3.5% of all), similar ones and a draw of the others.

SMILES	PG9 Ab binder	DNMT1 block	MBD2 inh	rCAG binder	LEDGF integ inh	UHRF1 binding	IN multimer act	TRFRET interf	IN-LEDGF confirm
O=C1OC(c2ccccc2)=N/C1=C\C=C\c1ccco1	-5	6	9	5	41*	32*	-1	3	3
COC(=O)c1ccc(N2C(=O)CC(N3CCN(c4ccccc4)CC3)C2=O)cc1 (configuration not stated)	1	0	-7	2	2	4	/	/	/
COc1ccc(C2C(C#N)=C(N)Oc3cc(N)ccc32)cc1 (configuration not stated)	1	-7	4	17	18*	-3	-1	5	-5
Nc1nc(O)c(N=Nc2ccc(S(N)(=O)=O)cc2)c(=O)[nH]1	-3	/	-3	5	-2	-1	/	/	/
CCCOc1ccc(C(=O)CCC(=O)OCC(=O)N(CC)c2c(N)n(Cc3ccccc3)c(=O)[nH]c2=O)cc1	0	-1	2	3	3	-1	/	/	/
CC1(C)Cc2cccc(OC(=O)NCCc3ccc(F)cc3)c2O1	-1	/	0	0	15*	-2	1	-5	-11
Cc1ccc(S(=O)(=O)/N=C(/Nc2cccc(O)c2)c2ccccc2)cc1	0	0	1	1	37*	-2	2	-10	2
COC(=O)[C@]12C[C@H](CC(=O)NCc3ccccc3)C(=O)N(Cc3cccc4ccccc34)C1=C[C@H](COCc1ccccc1)O[C@@H]2C	/	/	-2	10	2	3	/	/	/
CN1/C(=C\C=Nc2ccc3ccccc3c2)C(C)(C)c2ccccc21	/	-2	/	/	/	/	/	/	/
CCOC(=O)[C@]12CCCCC/C=C\1N(CCc1ccc(Cl)cc1)C(=O)[C@H]2CC(=O)NCCc1ccccc1OC	/	/	3	8	18*	-2	0	1	-4
CCS(=O)(=O)N1CCC(C(=O)Oc2ccccc2OC)CC1	-2	3	-7	0	22*	-1	1	-5	2
COc1cc(C=NN=c2sc3ccccc3n2C)ccc1OCCO	-1	/	-5	2	3	-3	/	/	/
Nc1nc2cc3c(cc2cc1C(=O)NCc1cccnc1)OCO3	-2	/	-4	5	-1	-2	/	/	/
C[n+]1c(-c2ccccc2)cc2c(=Cc3ccc([N+](=O)[O-])cc3)c3ccccc3n21	-3	52*	-10	11	25*	5	7	-25	48*
CCOC(=O)c1c(C)oc2c1c(C=NCC1CCCO1)c(O)c1ccccc12 (configuration not stated)	3	-8	-5	6	17*	9	1	-3	-1
COC(=O)[C@H]1[C@@H](O)[C@@]2(O)c3c(OC)cc(OC)cc3O[C@@]2(c2ccc(OC)cc2)[C@@H]1c1ccc(F)cc1	-1	/	2	0	15*	0	0	-2	-6
C=CCN1C=C2C(=O)C(C)(OC(=O)c3cnc4ccccc4n3)C(=O)C=C2C=C1/C=C/COC (configuration not stated)	1	0	-1	14	25*	5	2	-10	40*
O=C(N/C=C/c1ccco1)NCc1ccccc1	-1	61*	7	20	28*	23*	14*	-73	44*
Cc1ccc(S(=O)(=O)N2[C@H](CC(=O)c3cccc4ccccc34)OC[C@@H]2C)cc1	0	/	7	8	14*	8	0	1	-4
CC1CCN(C(=O)CCNS(=O)(=O)c2ccc(Br)cc2)CC1	3	4	-2	3	45*	-1	-1	4	-4
CN(CCCn1ccc(NC(=O)OCc2ccccc2)nc1=O)Cc1ccco1	1	7	-4	-2	2	-1	/	/	/
Cc1ccc(Oc2ncccc2C(=O)NCC(=O)O)cc1	-3	6	-6	2	17*	0	0	0	0
COc1cc2c(cc1OC)C(=O)Cc1ccc3c(c1CN(C)CC2)OCO3	1	6	5	-1	-2	1	/	/	/
CCOC(=O)C1=CC[C@@H](c2ccc(F)cc2)N(S(=O)(=O)c2ccc(C)cc2)[C@H]1c1ccccc1	-1	6	-4	9	-5	-1	/	/	/
CN(C)CC(=O)N[C@H]1C[C@@H]2O[C@@H](CO)CC[C@@H]2O[C@@H]1CCc1ccc(C2=CCCCC2)cc1	/	/	-4	-1	0	1	/	/	/
SMILES	PG9 Ab binder	DNMT1 block	MBD2 inh	rCAG binder	LEDGF integ inh	UHRF1 binding	IN multimer act	TRFRET interf	IN-LEDGF confirm
Nn1cnnc1N/N=C/c1ccc(F)cc1	-2	-5	5	-1	65*	6	-1	2	-6
CCc1ccc(CNC(=O)CCCn2c(=O)c3cccn3c3cccnc32)cc1	2	4	2	-2	-3	2	/	/	/
CC(=O)c1ccc(N2CCN(C(=O)c3ccc4c(=O)[nH]c5c(C(=O)NC6CCCC6)sc(=S)n5c4c3)CC2)cc1	-1	/	0	28	4	-2	/	/	/
Cn1c(NC(=O)c2ccccc2)nc(Cc2ccccc2)c1Cc1ccccc1	/	/	-5	0	25*	-2	1	-4	27*
C/C(=N\Nc1ncc(Cl)cc1Cl)c1ccc(C#N)cc1	-1	6	-2	-3	6	-1	/	/	/
CC(C(=O)NCc1ccccc1)N(Cc1ccccc1Cl)C(=O)c1snc(C(N)=O)c1N (configuration not stated)	-1	0	1	1	-5	0	/	/	/
CCn1c(SCC(=O)Nc2sccc2C(N)=O)nnc1C1CC1	-2	4	-5	5	-2	-1	/	/	/
COc1cccc(-c2nnc(NC(=O)CCS(=O)(=O)c3ccc(F)cc3)o2)c1	-1	0	-2	12	15*	-1	5	-28	-3
COC(=O)[C@]1(C)N[C@H](CN(C)C(=O)c2ccc(C(C)(C)C)cc2)[C@@H]2C(=O)N(Cc3ccccc3)C(=O)[C@@H]21	0	9	2	1	6	19	/	/	/
CCOc1ccc(C=NNc2ccc(S(=O)(=O)Nc3ccccc3C(=O)O)cc2[N+](=O)[O-])cc1OC	/	-6	/	/	/	/	/	/	/
Cn1c(N)c(S(=O)(=O)N2CCN(c3ccccc3)CC2)c(=O)n(C)c1=O	-1	-2	5	1	15*	3	0	0	-3
O=C1C(N2CCOCC2)=C(n2nnc3ccccc32)C(=O)c2ccccc21	-10	24	-14	3	40*	-4	3	-11	45*
NC(c1csc(Nc2ccc(C(F)(F)F)cn2)n1)C1CCCCC1 (configuration not stated)	1	0	-2	17	18*	-3	0	-1	-4
